NIH3T3 tox = kills NIH 3T3 cells; 4.3% of 94,000 active; Potency, µM (doses to about 96.7 µM), hits mostly inhibitors; NIH 3T3 viability, CellTiter-Glo ATP luminescence, 48-72 h; AID 1345082; also: nearly all actives have a fitted effect of over 55% in size
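Mouse fibroblast NIH 3T3 cells, 400 per well, received compound via pintool and were incubated for 48 or 72 hr prior to CellTiter-Glo ATP luminescence measurement.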
HEK293 tox = kills HEK 293 cells | HEK 293 viability, ATP luminescence (CellTiter-Glo), 48-72 h | Potency, µM (series often up to 115 µM), usual class: inhibitors | 6.6% of 94,000 active | AID 1345083; also: nearly all actives have a fitted effect of over 60% in size
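Luminescence from cellular ATP, measured with CellTiter-Glo, indicates HEK 293 viability. Cells plated at 250 cells/well are treated with compound for 48 or 72 hr at 37 degree Celsius before reagent addition.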
GPT2 inhibitor = inhibitors of human GPT2 alanine aminotransferase | Q8TD30 | Recombinant GPT2, coupled pyruvate oxidase/HRP Amplex Red fluorescence | Potency, µM (highest dose often 57.7 µM), hits mostly inhibitors | 0.25% of 100,000 active | AID 1671188; also: nearly all actives have a fitted effect of over 60% in size
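Recombinant GPT2 (10ng/uL) with 250uM a-KG and 2mM L-alanine, 30 min at room temperature, in HEPES pH 7.5 buffer. Pyruvate detected by pyruvate oxidase/HRP/Amplex Red fluorescence after 30 min in the dark; AOA (50uM) as positive control.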
Luciferase inh = Photinus pyralis luciferase inhibition; purified P. pyralis luciferase, luminescence, biochemical; 2.5% of 76,000 active; P08659; Potency, µM (doses to about 115 µM), most hits filed as inhibitors; AID 1347043; also: nearly all actives have a fitted effect of over 65% in size
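Cell-free enzyme assay, 10nM P. pyralis luciferase, luciferin and ATP each at 10uM. Inhibition profiled over a 6-point titration, read as luminescence.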
hNpr1 antagonist = blocks ANP-stimulated signaling of human Npr1 receptor. AID 1347048. 1.6% of 76,000 active. HEK293 hNpr1 GloSensor cGMP, ANP-stimulated luminescence. Potency, µM (top dose mostly 46.3 µM), usual class: inhibitors; calls by dose curve; also: nearly all actives have a fitted effect of over 60% in size
Target sequence (P16066 whole entry, looked up): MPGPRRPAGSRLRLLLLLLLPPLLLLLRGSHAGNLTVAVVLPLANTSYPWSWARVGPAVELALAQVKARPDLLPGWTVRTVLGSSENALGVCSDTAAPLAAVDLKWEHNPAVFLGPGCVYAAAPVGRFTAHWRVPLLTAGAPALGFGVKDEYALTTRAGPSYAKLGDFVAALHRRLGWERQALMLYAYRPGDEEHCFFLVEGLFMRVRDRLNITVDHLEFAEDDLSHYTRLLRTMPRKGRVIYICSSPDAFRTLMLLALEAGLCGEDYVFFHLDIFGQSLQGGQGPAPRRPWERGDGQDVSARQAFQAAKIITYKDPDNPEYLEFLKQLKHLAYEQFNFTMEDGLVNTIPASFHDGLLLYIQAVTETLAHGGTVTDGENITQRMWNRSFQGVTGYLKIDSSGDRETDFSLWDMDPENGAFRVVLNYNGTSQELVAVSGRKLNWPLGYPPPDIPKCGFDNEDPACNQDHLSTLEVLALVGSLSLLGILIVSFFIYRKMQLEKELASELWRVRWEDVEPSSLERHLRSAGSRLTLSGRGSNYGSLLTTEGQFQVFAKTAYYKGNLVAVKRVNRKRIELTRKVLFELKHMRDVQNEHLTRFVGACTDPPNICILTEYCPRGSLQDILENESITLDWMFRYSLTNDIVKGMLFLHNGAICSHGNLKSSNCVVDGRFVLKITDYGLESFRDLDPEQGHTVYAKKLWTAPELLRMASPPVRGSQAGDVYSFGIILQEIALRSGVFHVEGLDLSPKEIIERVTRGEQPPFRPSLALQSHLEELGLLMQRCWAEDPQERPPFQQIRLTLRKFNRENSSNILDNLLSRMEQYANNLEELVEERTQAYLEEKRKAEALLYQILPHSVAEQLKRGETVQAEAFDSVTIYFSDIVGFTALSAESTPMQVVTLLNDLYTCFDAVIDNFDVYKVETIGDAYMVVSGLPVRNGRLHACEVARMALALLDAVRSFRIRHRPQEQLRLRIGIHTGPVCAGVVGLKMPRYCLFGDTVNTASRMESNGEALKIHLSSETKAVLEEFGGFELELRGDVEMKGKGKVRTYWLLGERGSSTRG
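HEK293 cells stably expressing human Npr1 and cGMP GloSensor pGS-40F, loaded 2 h with 2% GloSensor reagent, given compound 30 min at room temperature. Luminescence read before and 20 min after 0.1 nM hNppA.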
NPR1 antag cnf = hNpr1 antagonism, confirmation assay | shares compounds with hNpr1 antagonist | HEK293 hNpr1 cGMP GloSensor luminescence, ANP-stimulated | Potency, µM (highest dose often 57.6 µM), most hits filed as inhibitors | 76% of 1,400 active | AID 1347044; calls by dose curve; also: nearly all actives have a fitted effect of over 70% in size
NPR2 antag = selectivity test of Npr1 antagonists against human Npr2 | Potency, µM (doses to about 57.6 µM), actives largely listed as inhibitors | HEK293 hNpr2 GloSensor cGMP luminescence, CNP-stimulated | shares compounds with hNpr1 antagonist | 67% of 1,400 active; calls by dose curve; also: nearly all actives have a fitted effect of over 70% in size
FLuc inh counter = inhibits firefly luciferase, false Npr1 antagonist flag; shares compounds with hNpr1 antagonist; purified FLuc enzyme, luminescence, Km substrate; Potency, µM (highest dose often 57.6 µM), most hits filed as inhibitors; 0.7% of 1,400 active; AID 1347047
GloSensor ctrl = reduces cGMP signal in GloSensor control cells. Potency, µM (titrated, usually from 57.6 µM), usual class: inhibitors. 69% of 1,400 active. AID 1347051. HEK293 GloSensor cGMP, SNP-stimulated, luminescence. shares compounds with hNpr1 antagonist; calls by dose curve; also: nearly all actives have a fitted effect of over 70% in size
Hits are given with their value. Only some compounds are listed: those with a hit (about 10% of all), similar ones and a draw of the others. Unless noted, calls follow the shape of the dose curve; as a rule, active = well fitted curve in the direction sought with a large enough effect; inconclusive = small, poorly fitted or top-dose-only effect, or another doubt; inactive = no such curve, though single readings can be large; an effect the other way counts as inactive or inconclusive.

What do the screens show for `COCCNC(=O)CCCN1C(=O)COc2ccc(C(=O)COc3ccc(F)c(Cl)c3)cc21`?
NIH3T3 tox: inconclusive; HEK293 tox: inconclusive; GPT2 inhibitor: inactive; Luciferase inh: inactive; hNpr1 antagonist: inactive

How did COc1ccc(C(=O)N2CCC(n3cc(-c4nc(-c5ccccc5)no4)nn3)CC2)c(C)c1 do in these assays?
NIH3T3 tox: inconclusive; HEK293 tox: inconclusive; GPT2 inhibitor: inactive; Luciferase inh: inactive; hNpr1 antagonist: inconclusive

Results for CCOc1cc2c(cn1)NCCN(Cc1ccc3[nH]ccc3c1)C2 ?
NIH3T3 tox: inactive; HEK293 tox: inconclusive; GPT2 inhibitor: inactive; Luciferase inh: inactive; hNpr1 antagonist: inactive

What do the screens show for `O=C1c2cc(N3CCOCC3)nc(-c3cccc(F)c3)c2CN1Cc1ccccc1`?
NIH3T3 tox: inconclusive; HEK293 tox: inconclusive; GPT2 inhibitor: inactive; Luciferase inh: inactive; hNpr1 antagonist: inconclusive; NPR1 antag cnf: 28µM; NPR2 antag: inconclusive; FLuc inh counter: inactive; GloSensor ctrl: inconclusive

How did O=C(c1ccc2[nH]ccc2c1)N1CCC2(CC1)N=C(c1ccc(Br)cc1)NO2 do in these assays?
NIH3T3 tox: inconclusive; HEK293 tox: inconclusive; GPT2 inhibitor: inactive; Luciferase inh: inactive; hNpr1 antagonist: 11µM; NPR1 antag cnf: 24µM; NPR2 antag: 14µM; FLuc inh counter: inactive; GloSensor ctrl: 11µM

Results for O=C(Nc1ccc(Cl)cc1)c1nc2c(o1)CCN(Cc1ccccc1)CC2 ?
NIH3T3 tox: inconclusive; HEK293 tox: inconclusive; GPT2 inhibitor: inactive; Luciferase inh: inactive; hNpr1 antagonist: 3.98µM; NPR1 antag cnf: 11.1µM; NPR2 antag: 9.94µM; FLuc inh counter: inconclusive; GloSensor ctrl: 7.89µM

Results for Cc1cc(CNC(=O)c2cc(C(C)C)nn2C)c2[nH]c(C)c(C)c2c1 ?
NIH3T3 tox: inconclusive; HEK293 tox: 40µM; GPT2 inhibitor: inactive; Luciferase inh: inactive; hNpr1 antagonist: 7.1µM; NPR1 antag cnf: 6.9µM; NPR2 antag: 6.9µM; FLuc inh counter: inactive; GloSensor ctrl: 4.8µM

What do the screens show for `COc1ccc(C(=O)N[C@H]2CO[C@H]3[C@@H]2OC[C@@H]3n2nnnc2Oc2cccc(N(C)C)c2)cc1`?
NIH3T3 tox: inconclusive; HEK293 tox: inconclusive; GPT2 inhibitor: inactive; Luciferase inh: inactive; hNpr1 antagonist: 7.1µM; NPR1 antag cnf: 12µM; NPR2 antag: 12µM; FLuc inh counter: inactive; GloSensor ctrl: 9.7µM

What do the screens show for `Cc1nn2c(c1-c1ccccc1C(N)=O)N(C(=O)c1ccccc1)CCC2`?
NIH3T3 tox: inconclusive; HEK293 tox: inactive; GPT2 inhibitor: inactive; Luciferase inh: inactive; hNpr1 antagonist: inactive

How did CCc1noc(-c2cn(C3CCCN(C(=O)c4ccccc4)C3)nn2)n1 (centres undefined) do in these assays?
NIH3T3 tox: inactive; HEK293 tox: inactive; GPT2 inhibitor: inactive; Luciferase inh: inactive; hNpr1 antagonist: inactive

How did CNC(=O)[C@@H]1CN(C(=O)c2cnc[nH]2)C[C@H]1COC do in these assays?
NIH3T3 tox: inactive; HEK293 tox: inactive; GPT2 inhibitor: inactive; Luciferase inh: inactive; hNpr1 antagonist: inactive

What do the screens show for `COc1ccc(C(=O)N2CCC3(CC2)NC(=O)N(Cc2ccc(F)cc2)C3=O)cc1F`?
NIH3T3 tox: inconclusive; HEK293 tox: inconclusive; GPT2 inhibitor: inactive; Luciferase inh: inactive; hNpr1 antagonist: 12.6µM; NPR1 antag cnf: 19.3µM; NPR2 antag: 21.7µM; FLuc inh counter: inactive; GloSensor ctrl: 21.7µM

What do the screens show for `Cc1ccc(-c2cccc(CN3CCCC(NC(=O)C4CCCC4)C3)c2)cc1Cl` (centres undefined)?
NIH3T3 tox: inactive; HEK293 tox: inactive; GPT2 inhibitor: inactive

What do the screens show for `C=C1C(O)C(O)C2(CC3C(C)=CCC4C(C)(CO)CCCC34C)OC2C1O` (centres undefined)?
GPT2 inhibitor: inactive

What do the screens show for `Clc1cnccc1CN1CCNc2cnc(-c3ccccc3)cc2C1`?
NIH3T3 tox: inconclusive; HEK293 tox: inconclusive; GPT2 inhibitor: inactive; Luciferase inh: inactive; hNpr1 antagonist: 28.2µM; NPR1 antag cnf: 31.4µM; NPR2 antag: 35.3µM; FLuc inh counter: inactive; GloSensor ctrl: 31.4µM

Results for CN1CCC(C2CCNC2)CC1 (centres undefined) ?
NIH3T3 tox: inactive; HEK293 tox: inactive; GPT2 inhibitor: inactive; Luciferase inh: inactive; hNpr1 antagonist: inactive

Results for Cc1ccccc1C(=O)N1CCN(c2cc(-c3ccc(Cl)cc3)[nH]n2)CC1 ?
NIH3T3 tox: inconclusive; HEK293 tox: inconclusive; GPT2 inhibitor: inactive; Luciferase inh: inactive; hNpr1 antagonist: 11µM; NPR1 antag cnf: 19µM; NPR2 antag: 24µM; FLuc inh counter: inactive; GloSensor ctrl: 17µM

What do the screens show for `CC1Oc2ccc(NC(=O)c3ccccc3Cl)cc2CN(Cc2ccc3c(c2)OCO3)C1=O` (centres undefined)?
NIH3T3 tox: inconclusive; HEK293 tox: inconclusive; GPT2 inhibitor: inactive; Luciferase inh: inactive; hNpr1 antagonist: inactive

What do the screens show for `Cc1ccc(C(=O)N2CCC3(CC2)N=C(c2ccc(Br)cc2)NO3)cc1`?
NIH3T3 tox: inactive; HEK293 tox: inconclusive; GPT2 inhibitor: inactive; Luciferase inh: inactive; hNpr1 antagonist: 16µM; NPR1 antag cnf: 22µM; NPR2 antag: 19µM; FLuc inh counter: inactive; GloSensor ctrl: 19µM

Results for Clc1cnccc1CN1CCNc2cnc(Oc3ccccc3)cc2C1 ?
NIH3T3 tox: inconclusive; HEK293 tox: 89.1µM; GPT2 inhibitor: inactive; Luciferase inh: inactive; hNpr1 antagonist: 3.98µM; NPR1 antag cnf: 6.27µM; NPR2 antag: 8.86µM; FLuc inh counter: inactive; GloSensor ctrl: 4.98µM

What do the screens show for `O=C(c1ccccc1)N1CCN(c2cc(-c3ccc(Cl)cc3)[nH]n2)CC1`?
NIH3T3 tox: inconclusive; HEK293 tox: inconclusive; GPT2 inhibitor: inactive; Luciferase inh: inactive; hNpr1 antagonist: inconclusive; NPR1 antag cnf: inconclusive; NPR2 antag: inconclusive; FLuc inh counter: inactive; GloSensor ctrl: inconclusive

Results for C(=C\c1ccccc1)/CN1CCN(Cc2nc(COc3ccccc3)no2)CC1 ?
NIH3T3 tox: inconclusive; HEK293 tox: inconclusive; GPT2 inhibitor: inactive; Luciferase inh: inactive; hNpr1 antagonist: inactive; NPR1 antag cnf: inconclusive; NPR2 antag: inactive; FLuc inh counter: inactive; GloSensor ctrl: inconclusive

Screening results deposited in PubChem BioAssay by National Center for Advancing Translational Sciences (NCATS).
